UGM FP inh: M. tuberculosis UGM enzyme inhibitors, primary screen, biochemical, fluorescence polarization, single point. UDP-galactopyranose mutase (Mycobacterium tuberculosis (strain ATCC 25618 / H37Rv)), …. purified UGM, fluorescence polarization probe displacement. inhibition, % at 10 µM. 320,000 tested, 0.06% active. AID 504406, 2011; in the data active means inhibition above about 10%, passing the limit was not always enough; inconclusive means no clear call, values can overlap the other calls
GDH-TPI counter-1: GDH-TPI coupling enzyme inhibitors, primary screen, artefact control for M. tuberculosis FBA inhibitor project, biochemical, absorbance, full deck. inhibition, % at 4.8 µM. GDH-TPI coupled enzyme counterscreen, NADH absorbance. 360,000 tested, 1.2% active; in the data active means inhibition above about 30%;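 further: 0% = DMSO wells and 100% = wells lacking the enzyme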
Mtb bLac sens: beta-lactam sensitization of Mtb H37Rv, H37Rv. M. tuberculosis H37Rv growth with meropenem, percent inhibition. inhibition, % at 25 µM. 330,000 tested, 0.27% active. AID 434955, 2010; call rule not given here;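 further: growth measured after seven days incubation then overnight dye step; 0% = bacteria only wells and 100% = bacteria with antibiotic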
FBA Mtb inh: Mtb FBA enzyme inhibitors, primary screen, biochemical, fluorescence, strain H37Rv; Fructose-bisphosphate aldolase (Mycobacterium tuberculosis (strain ATCC 25618 / H37Rv)), …; AID 588726, 2011; inhibition, % at 1 µM; purified M. tuberculosis FBA, fluorescence read-out; 360,000 tested, 2.3% active; in the data active means inhibition above about 27%;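 further: 0% = vehicle and 100% = reference inhibitor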
Target sequence (P9WQA3 whole entry, looked up): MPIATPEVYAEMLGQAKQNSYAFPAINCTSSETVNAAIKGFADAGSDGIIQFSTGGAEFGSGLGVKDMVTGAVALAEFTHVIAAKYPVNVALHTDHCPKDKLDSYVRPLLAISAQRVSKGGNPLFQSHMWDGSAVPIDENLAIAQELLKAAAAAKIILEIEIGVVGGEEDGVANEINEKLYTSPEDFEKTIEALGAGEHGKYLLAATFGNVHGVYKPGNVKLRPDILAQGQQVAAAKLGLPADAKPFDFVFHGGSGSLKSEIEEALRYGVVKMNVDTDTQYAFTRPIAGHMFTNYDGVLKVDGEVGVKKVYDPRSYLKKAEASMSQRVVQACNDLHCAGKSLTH
Rv3671c protease: Rv3671c serine protease inhibitors, primary screen, biochemical, fluorescence polarization, M. tuberculosis H37Rv | P9WHR9 | inhibition, % at 5.96 µM | 320,000 tested, 0.048% active;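 further: extracellular domain of Rv3671c used as enzyme; 0% = enzyme with DMSO and 100% = no enzyme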
RecA splice inh: Mtb RecA intein splicing inhibitors, primary screen, biochemical, fluorescence, HTS. cell-free RecA intein splicing. inhibition, % (test concentration not listed). Protein RecA (Mycobacterium tuberculosis (strain ATCC 25618 / H37Rv)), P9WHJ3. 290,000 tested, 0.75% active; in the data active means inhibition above about 30%; inconclusive means no clear call, values can overlap the other calls;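 further: 0% = vehicle wells and 100% = reference inhibitor control wells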
Rv3671c cf: Rv3671c serine protease inhibitors, retest, confirmation, biochemical, fluorescence polarization, M. tuberculosis H37Rv. shares compounds with Rv3671c protease. inhibition, % at 5.96 µM. 140 tested, 40% active. AID 2761, 2010
DNA intercalat: counter-screen: DNA intercalators; shares compounds with UGM FP inh; acridine orange-DNA binding, fluorescence polarization; AC50, µM; 35 tested, 60% active; AID 463198;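 active means fitted AC50 no greater than ten times the top concentration tested, cut at about 17 µM in these data; inconclusive means flat fit with 30 to 70% signal change, or an unreliable fit; inactive means AC50 beyond ten times the top concentration tested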
Mtb FBA confirm: M. tuberculosis aldolase blockers, biochemical, fluorescence, strain H37Rv, confirmation; shares compounds with FBA Mtb inh; purified M. tuberculosis FBA, fluorescence read-out; inhibition, % at 1 µM; 5,600 tested, 78% active; AID 651616, 2012; in the data active means inhibition above about 27%;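 further: 0% = vehicle wells and 100% = reference inhibitor wells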
GDH-TPI counter-2: GDH-TPI coupling enzyme inhibitors, artefact control for M. tuberculosis FBA inhibitor project, biochemical, fluorescence, high throughput | GDH-TPI coupled enzyme counterscreen | shares compounds with FBA Mtb inh | 5,600 tested, 81% active | inhibition, % at 1 µM | AID 652141, 2013; in the data active means inhibition above about 10%
An asterisk follows results filed as active; ? = inconclusive; / = not tested or not shown. Most compounds without a hit are left out; they make up all but 4% or so of the library. Unless noted, no stated cut-off is given here; in the data, active means inhibition above about 38%; inactive means the rest.

SMILES	UGM FP inh	GDH-TPI counter-1	Mtb bLac sens	FBA Mtb inh	Rv3671c protease	RecA splice inh	Rv3671c cf	others
O=C(CCCN1C(=O)/C(=C/c2ccccc2)SC1=S)Nc1ccccc1O	-1	20	4	-3	-16	0	/
CC1CN(CCOc2ccccc2C(C)C)CC(C)O1 (stereo unspecified)	-1	11	-4	1	2	/	/
COC(=O)C1=C(C)NC(=O)C1(Nc1nccs1)C(F)(F)F (stereo unspecified)	0	7	0	-1	-1	-1	/
CCCc1cc(=O)oc2c(CN3CCOCC3)c(O)ccc12	-2	23	-8	/	-2	-50	/
CCOCCCn1c(-c2ccc(Cl)cc2)n[nH]c1=S	-2	-2	-12	4	-3	-1	/
O=c1[nH]nc(CNc2ccc(O)cc2)c2ccccc12	0	4	-3	-1	40*	20	-7
Cc1cccc(NC(=O)c2ccc(Cl)c(S(=O)(=O)N3CCCCC3)c2)n1	-2	-1	3	-3	6	2	/
O=C1c2ccccc2-c2onc3ccc(NCCCn4ccnc4)c1c23	83*	/	31	/	131*	30	135*	DNA intercalat=2.5*
CN1C(=O)NC(c2ccccc2[N+](=O)[O-])C2=C1CCCC2=O (stereo unspecified)	12*	14	0	2	74*	-19	38*
Cc1nn(Cc2ccccc2)c(C)c1NC(=O)c1ccc([N+](=O)[O-])cc1[N+](=O)[O-]	-3	2	-1	-1	166*	-5	-7
CN(CC(=O)Nc1cccc(F)c1)C(=O)Cn1cnc2c1c(=O)n(C)c(=O)n2C	-1	-1	-5	-2	8	-2	/
C=CCn1cc(/C=N/Nc2nc3ccccc3[nH]2)c2ccccc21	0	18	91	4	40*	26	68*
CCNc1cc(O)ccc1C	4	6	-2	2	63*	/	11
O=C(O)c1cc(O)c2c(c1)[C@@H]([C@H]1c3cc(C(=O)O)cc(O)c3C(=O)c3c(O[C@@H]4O[C@H](CO)[C@@H](O)[C@H](O)[C@H]4O)cccc31)c1cccc(O[C@@H]3O[C@H](CO)[C@@H](O)[C@H](O)[C@H]3O)c1C2=O	-1	/	13	/	71*	/	21
Cc1cc(OC(C)C(=O)NCc2cccnc2)c2c(C)c(C)c(=O)oc2c1 (stereo unspecified)	-1	-3	-3	14	-3	6	/
CCc1cc(=O)oc2cc(C)cc(OC(=O)c3ccco3)c12	2	3	5	0	58*	22	78*
Nc1nc2n(n1)C(c1cccs1)CC(c1ccc(F)cc1)N2 (stereo unspecified)	0	0	7	13	-5	-1	/
CCc1nnc(NC(=O)CCN2C(=O)/C(=C/c3cc(OC)c(OC)c(OC)c3)SC2=S)s1	3	0	-3	-1	-6	2	/
C=C1c2cccc(O)c2C(O)=C2C(=O)[C@]3(O)C(O)=C(C(N)=O)C(=O)[C@@H](N(C)C)[C@@H]3[C@@H](O)[C@H]12	6	13	79	0	50*	-10	3
Cc1cc(C)c2nc(C(F)(F)F)nc(NCCCN3CCCC3=O)c2c1	0	16	3	-4	0	-2	/	DNA intercalat=>35
Cn1ccc2c(-c3ccc(C(N)=O)cc3)cc3c(c21)C1CCC3O1 (stereo unspecified)	/	/	/	7	/	/	/
Cc1cc2c(N)cccc2nn1	-1	15	2	-6	55*	60*	-1
Cn1c(O)c(/C=N/NC(=O)c2cc3ccccc3cc2O)c2ccccc21	1	18	-6	-8	47*	0	22
COc1ccccc1/C=N/NC(=O)c1ccc(NC(=O)c2cccc([N+](=O)[O-])c2)cc1	0	/	5	/	-5	0	/
CCOC(=O)c1csc(Nc2nc3ccc(F)cc3s2)n1	0	10	66	-7	0	2	/
SMILES	UGM FP inh	GDH-TPI counter-1	Mtb bLac sens	FBA Mtb inh	Rv3671c protease	RecA splice inh	Rv3671c cf	others
Cc1ccc(S(=O)(=O)N2C[C@H]3C(=O)C[C@@H]4C(=O)N(c5ccccc5)C(=O)[C@@H]4[C@@H]3C[C@H]2c2cccc(Cl)c2)cc1	/	/	/	-3	/	/	/
O=C1C(CSCc2ccccc2)NC(=S)N1c1ccccc1 (stereo unspecified)	0	-3	0	2	98*	6	60*
c1ccc(-c2nc3cc4ccccc4cc3[nH]2)nc1	0	16	89	6	39*	4	44*
COc1ccc(NC(=O)c2sc(=O)n(Cc3ccccc3C#N)c2C)cc1OC	/	-7	/	-1	/	/	/
C/C=C/c1ccc2c(c1)O[C@@H](CN(C)C(=O)Nc1cc(F)ccc1F)[C@H](C)CN([C@@H](C)CO)S2(=O)=O	/	/	/	/	/	/	/	DNA intercalat=>35
CC(=O)c1sc2ccccc2c1OC(=O)c1ccco1	0	1	99	1	61*	12	56*
C[n+]1c(-c2ccccc2)c2cc(N)ccc2c2ccc(N)cc21	-1	21	100	-7	74*	2	90*
Cc1[nH]n(-c2ncc(-c3ccccc3)s2)c(=O)c1C(c1ccc(Cl)cc1)C(C#N)C#N (stereo unspecified)	-1	6	2	-5	10	9	/
O=C(N/N=C/c1cc(Br)c(O)c(Br)c1O)c1ccc2c(c1)OCCO2	2	31*	6	19	42*	19	21
O=C(NCc1ccco1)c1cccc(Nc2nc3ccc(Br)cc3[nH]2)c1	0	-3	-3	3	40*	25	44*
COc1cc(NC(=O)[C@@H]2O[C@H](CO)[C@@H](O)[C@H]2O)cc(OC)c1OC	/	-7	/	-1	/	/	/
CCN(C(=S)NCCOC)c1cccc2ccccc12	-1	-2	10	3	4	1	/
CC(=O)Nc1cccc(N)c1	1	8	-3	0	-4	/	/	DNA intercalat=>35
